Compound activity: PubChem BioAssay, National Center for Advancing Translational Sciences (NCATS)
NPC1 prom act = NPC1 promoter activation | Huh7 NPC1 promoter luciferase reporter, 24 h | Potency, µM (titrated, usually from 9.22 µM), for the others: at the highest dose activation, most hits filed as activators | AID 485313 | hit rate 2.4% among 320,000; further: % of control where 0% means no effect; nearly all actives have a fitted effect of over 60% in size
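Luciferase expression driven by the NPC1 promoter was measured in stably transfected Huh7 cells after a 24 h compound incubation, using a luciferase reagent and a luminescence read.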
KinaseGlo FLuc = blocks Kinase-Glo luciferase, a counter-screen artifact; Q27757; Kinase-Glo luciferase, ATP luminescence, 8 min; Potency, µM (doses to about 38.3 µM), inactives show at the highest dose activity change, negative = inhibition, actives largely listed as inhibitors; hit rate 0.28% among 200,000; further: on the % scale 0 is the no-effect control and ±100 the full control effect; nearly all actives have a fitted effect of over 60% in size
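Inhibition of Kinase-Glo luciferase light generation was assessed at 10 uM ATP in pH 7.2 imidazole buffer, with luminescence measured after eight minutes at ambient temperature.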
SMN2 splice enh = enhancers of SMN2 splice variant expression. HEK293 SMN2-luciferase splicing reporter, luminescence, 30-36 h. Potency, µM (top dose mostly 46.1 µM), inactives show at the highest dose activity change, positive = activation, hits mostly activators. hit rate 2.8% among 210,000; further: % of control where 0% means no effect; nearly all actives have a fitted effect of over 55% in size
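HEK293 cells carry an SMN2 […]–luciferase reporter in which exon 7 inclusion puts luciferase in frame. Cells were plated 10-12 h before compound addition, then incubated 30-36 h at 37C. ONE-Glo luminescence was read; sodium butyrate at 4.5 mM final served as control.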
ELG1 genotox = inducers of genotoxicity in HEK293T ELG1-luciferase cells; HEK293T ELG1-luciferase reporter, luminescence, 16 h; Potency, µM (highest dose often 46 µM), inactives show top-dose activity change, positive = activation, most hits filed as activators; hit rate 1.3% among 330,000; AID 504466; further: % of control where 0% means no effect; nearly all actives have a fitted effect of over 60% in size
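Screening used a luciferase reporter fused to human ELG1 in HEK293T cells. Luminescence was read on a CCD plate imager after 16 hr exposure and 30 min ONE-Glo incubation.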
Rab9 promoter act = activators of Rab9 promoter; Huh7 Rab9 promoter-luciferase reporter, luminescence, 24 h; Potency, µM (highest dose often 9.22 µM), without a hit: at the highest dose activation, negative = inhibition, most hits filed as activators; hit rate 2.8% among 320,000; further: % of control where 0% means no effect; nearly all actives have a fitted effect of over 60% in size
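Using Huh7 cells stably transfected with Rab9 promoter–luciferase, compounds were incubated 24 h at 37 °C, 5% CO2; luciferase luminescence was read 10 min after reagent addition.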
FLuc modulator = inhibits or activates purified firefly luciferase, miR-21 counter-screen. P08659. purified FLuc, Km substrates, luminescence inhibition. Potency, µM (titrated, usually from 57.5 µM), without a hit: at the highest dose activity change, negative = inhibition, actives largely listed as inhibitors. hit rate 6.9% among 360,000. AID 588342;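 further: plate controls were vehicle for no effect and reference inhibitor for full effect; nearly all actives have a fitted effect of over 55% in size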
Target sequence (P08659 whole entry, looked up): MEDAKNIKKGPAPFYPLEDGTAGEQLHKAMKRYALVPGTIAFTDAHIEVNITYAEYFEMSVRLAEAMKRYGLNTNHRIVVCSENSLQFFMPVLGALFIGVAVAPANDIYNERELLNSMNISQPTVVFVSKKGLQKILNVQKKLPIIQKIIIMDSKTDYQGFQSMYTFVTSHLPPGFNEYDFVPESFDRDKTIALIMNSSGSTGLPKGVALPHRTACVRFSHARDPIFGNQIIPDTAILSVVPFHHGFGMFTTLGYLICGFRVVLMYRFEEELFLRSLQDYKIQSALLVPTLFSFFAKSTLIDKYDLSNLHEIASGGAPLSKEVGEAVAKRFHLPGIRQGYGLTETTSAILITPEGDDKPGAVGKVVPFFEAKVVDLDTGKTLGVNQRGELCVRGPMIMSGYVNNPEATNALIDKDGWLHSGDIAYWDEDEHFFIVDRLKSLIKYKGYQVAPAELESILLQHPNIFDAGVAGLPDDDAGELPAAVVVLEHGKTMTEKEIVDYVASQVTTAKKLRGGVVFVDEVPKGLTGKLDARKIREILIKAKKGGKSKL
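Purified P. pyralis luciferase (10nM final) with 10uM D-luciferin and 10uM ATP (Km levels) in 50mM Tris acetate pH 7.5, 10mM Mg acetate, 0.01% Tween-20, 0.05% BSA; qHTS 6-point titration, ~60 µM downward; luminescence read.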
Starred values were filed as active, the others as inactive; [ ] = remark or other dose. A selection: hits, their analogues and other compounds. The true share with any hit is near 7.3%. The call rests on the fitted dose curve; in most records, active means well fitted curve in the direction sought with a large enough effect; inconclusive means small, poorly fitted or top-dose-only effect, or another doubt; inactive means no such curve, though single readings can be large; an effect the other way counts as inactive or inconclusive. Potency means the concentration at half of the fitted maximal effect.

O=C(Nc1ccc(Cl)cc1C(F)(F)F)c1ccc(Cl)cc1 was read as NPC1 prom act 19.3%, KinaseGlo FLuc 1.5%, SMN2 splice enh -17.8%, ELG1 genotox 5.5%, Rab9 promoter act inconclusive and FLuc modulator 0.2%.
For O=c1nc2c(-c3ccccc3F)n[nH]n2c2ccccc12 the results were NPC1 prom act inconclusive, KinaseGlo FLuc -19.0%, SMN2 splice enh 22.4µM*, ELG1 genotox inconclusive, Rab9 promoter act 3.98µM* and FLuc modulator 13.5µM*.
Screening Cc1c2ccccc2nc2c(F)c(NCCO)c(F)c(F)c12 returned NPC1 prom act 3.4%, KinaseGlo FLuc -3.8%, SMN2 splice enh 24.6%, ELG1 genotox inconclusive, Rab9 promoter act 22.2% and FLuc modulator 21.3µM*.
`N#Cc1ccccc1N=Cc1ccc(Br)cc1` gave NPC1 prom act -0.2%, KinaseGlo FLuc -3.2%, SMN2 splice enh -1.6%, ELG1 genotox 3.2%, Rab9 promoter act 0.3% and FLuc modulator 1.51µM*.
COc1ccc(C(=O)Nc2cccc(/C(C)=N\NC(=O)c3ccoc3C)c2)cc1OC was read as NPC1 prom act 12.1%, ELG1 genotox -10.9%, Rab9 promoter act 16.0% and FLuc modulator 16.9µM*.
For COc1ccc(-n2ncc3c(NCc4cccs4)ncnc32)cc1 the results were NPC1 prom act 2.51µM*, KinaseGlo FLuc -0.7%, SMN2 splice enh inconclusive, ELG1 genotox inconclusive, Rab9 promoter act 1.12µM* and FLuc modulator 9.53µM*.
`Cc1ccc(-c2c(C(=O)Nc3ccc(F)c(F)c3)oc(=O)c3ccccc23)cc1` gave SMN2 splice enh -1.6% and FLuc modulator -0.6%.
`O=C(/C=C/c1ccccc1Cl)c1ccc(O)cc1` gave NPC1 prom act -4.0%, ELG1 genotox 13.5%, Rab9 promoter act 1.2%[1.84 µM] and FLuc modulator 9.53µM*.
Screening Cc1ccc(C(=O)COC(=O)c2cnccn2)cc1 returned NPC1 prom act 6.2%, KinaseGlo FLuc -4.7%, SMN2 splice enh 4.4%, ELG1 genotox 0.7%, Rab9 promoter act 1.9% and FLuc modulator 6.75µM*.
C[C@@H](C(=O)Nc1ccc2c(c1)OCCO2)n1nnc2ccccc2c1=O was read as NPC1 prom act 3.55µM*, ELG1 genotox inconclusive, Rab9 promoter act 3.55µM* and FLuc modulator 8.49µM*.
`Cn1c(C(=O)Nc2ccc3c(c2)OCO3)cc2sccc21` gave NPC1 prom act 1.41µM*, KinaseGlo FLuc -4.4%, SMN2 splice enh 12.6µM*, ELG1 genotox inconclusive, Rab9 promoter act 1.58µM* and FLuc modulator 3.38µM*.
Screening COc1ccc(C(=O)Nc2cc(OC)nc(OC)n2)cc1 returned NPC1 prom act 2.24µM*, KinaseGlo FLuc -27.4%, SMN2 splice enh 7.94µM*, ELG1 genotox inconclusive, Rab9 promoter act 0.794µM* and FLuc modulator 4.26µM*.
Screening Nc1ccc(N=Nc2ccc(-c3ccc(O)cc3)cc2)c2ccc(S(=O)(=O)O)cc12 returned KinaseGlo FLuc -12.2%[7.66 µM] and SMN2 splice enh 2.4%[9.22 µM].
`COc1ccc(N(C(=O)c2ccccc2C)S(=O)(=O)c2ccc3c(c2)n(C)c(=O)n3C)cc1` gave SMN2 splice enh -2.9% and FLuc modulator -0.1%.
Screening O=C(Nc1cccc(-c2cn3ccccc3n2)c1)c1ccccc1 returned NPC1 prom act 24.1%, KinaseGlo FLuc -0.2%, SMN2 splice enh inconclusive, ELG1 genotox -2.2%, Rab9 promoter act inconclusive and FLuc modulator 4.78µM*.
`Cc1ccc(-c2cc(N)n(-c3ccccc3)n2)cc1` gave NPC1 prom act 1.12µM*, KinaseGlo FLuc inconclusive, SMN2 splice enh 11.2µM*, ELG1 genotox inconclusive, Rab9 promoter act 2.82µM* and FLuc modulator 1.69µM*.
CSc1nsc(/C=C/Nc2ccc(F)cc2F)c1C#N was read as NPC1 prom act 1.7%, KinaseGlo FLuc 4.0%, SMN2 splice enh 19.0%, ELG1 genotox -0.3%, Rab9 promoter act -3.4% and FLuc modulator -19.7%.
For Cc1ccc(Cc2c(C)nn(-c3nc(C)c(C(=O)N4CCCCC4C)s3)c2C)cc1 (stereo not drawn) the results were FLuc modulator -18.7%.
For COc1ccc(CCC(=O)N2c3ccccc3CC2C)cc1 (stereo not drawn) the results were NPC1 prom act 24.4%, KinaseGlo FLuc -0.5%, SMN2 splice enh 38.7%, ELG1 genotox inconclusive, Rab9 promoter act 21.8% and FLuc modulator inconclusive.
`COCCCN1C(=O)c2ccc(C(=O)Nc3ccccc3OC)cc2C1=O` gave NPC1 prom act -1.7%, KinaseGlo FLuc -3.6%, SMN2 splice enh 19.8%, ELG1 genotox 2.8%, Rab9 promoter act -1.0% and FLuc modulator -11.2%.
CCCCn1cc(S(=O)(=O)c2ccc(Cl)cc2)c(=O)c2cc(F)c(N3CCCC(C)C3)cc21 (stereo not drawn) was read as FLuc modulator -5.5%.
Screening CC(=O)CSc1nc2cc3c(cc2cc1C#N)OCCO3 returned NPC1 prom act 3.16µM*, KinaseGlo FLuc 4.47µM*, ELG1 genotox inconclusive, Rab9 promoter act inconclusive and FLuc modulator 0.675µM*.
Screening COc1ccc(Cl)cc1NC(=O)CSc1nc2ccccc2nc1N1CCCCC1 returned SMN2 splice enh 1.5% and FLuc modulator -7.1%.
Screening O=C(N/N=C/c1cccc(O)c1)c1ccc(COc2ccc3c(c2)CCC3)o1 returned NPC1 prom act inconclusive, KinaseGlo FLuc -5.2%, SMN2 splice enh -27.0%, ELG1 genotox inconclusive, Rab9 promoter act inconclusive and FLuc modulator 19µM*.
Screening CC(=O)c1sc2c(c1C)c(=O)n(-c1ccc(Cl)cc1)c(=O)n2Cc1ccc(Cl)cc1 returned SMN2 splice enh 3.0% and FLuc modulator 0.7%.
`Cc1ccc(Nc2cc(C)nc3nncn23)c(C)c1` gave SMN2 splice enh -0.6% and FLuc modulator -6.4%.
`CCC(=O)Nc1ccc(C2C(=O)c3ccccc3C2=O)cc1` gave NPC1 prom act 0.794µM*, ELG1 genotox inconclusive, Rab9 promoter act inconclusive and FLuc modulator 1.35µM*.
NC(=O)Cn1cc(C(=O)COc2ccccc2)c2ccccc21 was read as NPC1 prom act 0.5%, KinaseGlo FLuc -3.4%, SMN2 splice enh 1.3%, ELG1 genotox -1.2%, Rab9 promoter act -2.6% and FLuc modulator inconclusive.
Screening O=C(Nc1nnc(Cc2ccccc2)s1)c1ccccc1 returned NPC1 prom act 3.16µM*, ELG1 genotox inconclusive, Rab9 promoter act inconclusive and FLuc modulator -17.8%.
CN(C)c1ccc(/C=N/NC(=O)c2cc(=O)[nH]c3ccccc23)cc1 was read as NPC1 prom act -2.6%, ELG1 genotox 4.8%, Rab9 promoter act -0.7% and FLuc modulator -12.8%.
